Assay outcomes from PubChem.
Only some compounds are listed: those with a hit (about 11% of all), similar ones and a draw of the others.
Pf growth 96h: Primary qHTS for delayed death inhibitors of the malarial parasite plastid, 96 hour incubation | P. falciparum luciferase reporter growth, 96 h | Potency, µM (top dose mostly 28.7 µM), inactives show at the top dose activity change, negative = inhibition, hits mostly inhibitors | 6.9% of 320,000 active
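Two parasite generations (96 h, 37 C, 5% CO2) of compound exposure in infected erythrocytes (0.05% parasitemia, 2% hematocrit). Luciferase-reporter P. falciparum; decreased luminescence indicates inhibited growth, aimed at apicoplast-acting delayed death.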
Pf growth 48h: Primary qHTS for delayed death inhibitors of the malarial parasite plastid, 48 hour incubation; Potency, µM (top dose mostly 28.7 µM), without a hit: at the top dose activity change, negative = inhibition, actives largely listed as inhibitors; 5.9% of 310,000 active; P. falciparum luciferase growth in erythrocytes, 48 h
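Luciferase-expressing parasites in RBCs, 2% Hct / 0.1% parasitemia final; RPMI 1640 + 0.5% Albumax; 37 C, 5% CO2, one generation; luminescence read-out, lower signal = inhibition.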
AMA1-RON2 inh: qHTS for Inhibitors of AMA1-RON; Towards Development of Antimalarial Drug Lead: Primary Screen; Plasmodium falciparum AMA1 (3D7) - RON2 peptide interaction; AlphaScreen AMA1-biotinylated RON2 peptide binding; Potency, µM (highest dose often 58.2 µM), for inactives: at the highest dose activity change, negative = inhibition, most hits filed as inhibitors; 0.2% of 360,000 active; AID 720542, 2013;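 also: 0% = vehicle wells and -100% = peptide control; nearly all actives have a fitted effect of over 45% in size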
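AMA1 (3D7) with his tag at 25 nM final met compounds first, then biotinylated RON2 peptide at 25 nM; detection used donor plus acceptor beads, 10 µg/mL apiece, read by AlphaScreen after 30 min at room temperature.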
HCV inhibitor: qHTS Assay for Inhibitors of Hepatitis C Virus (HCV); 3.4% of 340,000 active; Huh7.5.1 HCVcc-Cre infection, luciferase reporter, 44 h; Potency, µM (titrated, usually from 41.8 µM), for inactives: at the top dose activity change, negative = inhibition, most hits filed as inhibitors
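Seed cells (1,000/well) for 4 h; treat with compound and infect with HCVcc-Cre, moi about 0.5. Incubate 44 h, then detect luciferase activity.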
* = called active by the depositor; i = inactive; ? = inconclusive; . = not tested or not shown; [ ] = dose if it differs, or a comment. Calls follow the shape of the dose curve; as a rule, active = well fitted curve in the direction sought with a large enough effect; inconclusive = small, poorly fitted or top-dose-only effect, or another doubt; inactive = no such curve, though single readings can be large; an effect the other way counts as inactive or inconclusive. Unless noted, % is scaled to controls: 0 for no effect and ±100 for the full control effect; potency is read from the fitted curve at half-maximal effect.

SMILES	Pf growth 96h	Pf growth 48h	AMA1-RON2 inh	HCV inhibitor
COc1cccc(C(=O)Nc2ccc(C(=O)O)cc2)c1	?	23%	-13%	21%
O=C(NCc1ccco1)/C(=C/c1ccc(C(F)(F)F)cc1)c1nc2ccccc2[nH]1	?	-6%	63%	?
C/C(=N/NC(=O)CCC(=O)Nc1ccc(Br)cc1)c1ccc(Br)cc1	-6%	44%	10%	-5%
CCCCNC(=O)Cn1cnc2sc(C)c(S(=O)(=O)N3CCN(c4ncccn4)CC3)c2c1=O	7%	-12%	8%	2%
CCOC(=O)C1CCN(Cc2c(O)ccc3ccccc23)CC1	9.3µM*	?	5%	-11%
CCCCn1c(CCc2ccccc2)nc2cc3[nH]c(=O)c(C(C)C)nc3cc21	2.6µM*	3.7µM*	4%	?
Nc1nc(SCc2ccccc2)sc1C(=O)N1CCCCC1	.	.	-8%	.
Cc1cc(OC(C)C(=O)NCc2cccnc2)c2c3c(c(=O)oc2c1)CCC3 (stereo not given)	10µM*	?	-10%	?
CCOc1ccccc1CN1CCC(n2nccc2NC(=O)C2CCCC2)CC1	-11%	12µM*	-3%	?
O=C(NC1CCCC1)C1C2C=CC3(CN(Cc4cccs4)C(=O)C13)O2 (stereo not given)	2%	11%	-9%	16%
O=C(NCc1ccccn1)Nc1cccc(NC(=O)NCc2ccccn2)c1	?	3%	22%	-5%
O=C1CC2OCC=C3CN4CCC56c7cc([N+](=O)[O-])ccc7N1C5C2C3CC46 (stereo not given)	10%	?	-4%	0%
O=C(CSc1ccccc1)N1CCCC(N2CCN(c3ccc(F)cc3)CC2)C1 (stereo not given)	11%	?	-6%	10µM*
Cc1ccsc1C1CC(=O)OC2=C1C(=O)CC(C)(C)C2 (stereo not given)	12%	-10%	.	.
CCCc1nc2c(sc3nc4c(cc32)COC(C)(C)C4)c(=O)n1CCN(CC)CC	12%	-6%	-19%	3%
Cc1ccc(NC(=O)c2cncc(Br)c2)nc1	162%	102%	0%	11%
CC(C)[C@@H]1Cc2[nH]n(C)c(=O)c2[C@H](c2ccc(F)cc2)O1	.	.	18%	.
Cc1ccc(C2C(C(=O)O)c3ccccc3C(=O)N2C)o1 (stereo not given)	.	15%	0%	?
Cc1nnc(C)c2c(C)n(-c3ccc(Cl)c(N)c3)c(C)c12	13µM*	-28%	-4%	?
CCOC(=O)C1=C(N)N(c2ccccc2)C2=C(C(=O)CCC2)C1c1cccnc1 (stereo not given)	5.2µM*	-20%	21%	9%
COc1ccc(CN(C(=O)c2cccs2)C(C(=O)NC2CCCCC2)c2ccc3ncccc3c2)cc1 (stereo not given)	10µM*	?	-5%	-8%
COc1ccc(CNC(=O)C[C@@H]2C=C[C@@H](NS(=O)(=O)c3cccc(OC)c3)[C@@H](CO)O2)cc1	.	.	-8%	.
CN(CC(=O)NCc1ccc(Cl)cc1)S(=O)(=O)c1cccc2nsnc12	?	20%	-12%	-17%
O=[N+]([O-])c1ccc(-c2cnc(SC(c3ccccc3)c3ccccc3)[nH]2)cc1	7.4µM*	?	?	?
Cc1ccc(NC(=O)COC(=O)CNC(=O)c2ccc(Br)cc2)c(C)c1	-2%	6%	-8%	7%
SMILES	Pf growth 96h	Pf growth 48h	AMA1-RON2 inh	HCV inhibitor
c1ccc(-c2nnc(-c3ccccc3)o2)cc1	144%	234%	8%	-5%
C#CCOCCOCCOCCNc1nc(N2CCN(C(=O)[C@H]([C@@H](C)CC)n3cc([C@@H](N)Cc4ccc(O)cc4)nn3)CC2)nc(N2CCN(C(=O)[C@H]([C@@H](C)CC)n3cc([C@@H](N)Cc4ccc(O)cc4)nn3)CC2)n1	1.9µM*	1.9µM*	4%	8%
CSc1ccccc1-n1nnnc1SCC(=O)Nc1ccccc1C	-22%	.	0%	11µM*
CCN(CC)S(=O)(=O)c1ccc(C(=O)NCC(=O)NCc2ccc3c(c2)OCO3)cc1	.	.	3%	.
COc1ccc(NC(=S)NC(NC(=O)C(C)C)C(Cl)(Cl)Cl)c([N+](=O)[O-])c1 (stereo not given)	50%	2.6µM*	-12%	-12%
O=C(Cc1ccc(S(=O)(=O)N2CCOCC2)s1)Nc1ccc(N2CCOCC2)cc1	258%	171%	-16%	15%
Cc1ccc(-n2nc(C)cc2NC(=O)COc2cc(C)cc3oc(=O)c4c(c23)CCC4)cc1	9.3µM*	?	-3%	7.1µM*
COc1ccc(NC(=O)/C(C#N)=C/c2ccc(OCCN3CCOCC3)c(OC)c2)c(OC)c1	13µM*	-6%	-3%	0%
COc1ccc([N+](=O)[O-])cc1NC(=S)NC(NC(=O)Cc1ccc(OC)c(OC)c1)C(Cl)(Cl)Cl (stereo not given)	0%	?	-22%	7.9µM*
O=C(NNc1cc(N2CCCC2)nc(N2CCCC2)n1)c1ccc([N+](=O)[O-])cc1	67%	?	64%	?
OCCN1CCN(Cc2ccc3ccccc3c2)CC1	4%	-1%	?	12%
CC(OCC(O)CN(C)CCOc1ccccc1)c1ccc(Cl)cc1 (stereo not given)	12µM*	?	-22%	-16%
CCOC(=O)c1ccc(NC(=O)NNS(=O)(=O)c2cc(OC)ccc2OC)cc1	5.2µM*	41%	20%	-3%
CCN(CC)CCCN1C=C2C(=O)C(C)(OC(=O)CCc3ccccc3)C(=O)C=C2C=C1c1ccc(C#N)cc1 (stereo not given)	?	?	-3%	7%
COc1ccc2c(c1)[C@@H]1[C@H](CO2)[C@H](c2ccccc2)[C@]2(C)C(=O)Nc3ccc(C)cc3C(=O)N12	?	13µM*	-27%	-6%
Cc1nn2c(-c3cccc(NC(=O)c4ccco4)c3)nnc2c2ccccc12	53%	9.3µM*	-9%	?
O=C(Nc1ccc(F)c([N+](=O)[O-])c1)c1cccs1	?	0%	1%	-18%
CN(CC(=O)NCCc1ccccc1)S(=O)(=O)c1cccc2nsnc12	8.3µM*	-14%	14%	?
COC/C=C/C1=CC2=CC(=O)C(C)(OC(=O)c3cnc4ccccc4n3)C(=O)C2=CN1CCOC (stereo not given)	.	.	0%	10%
C[C@@H]1O[C@@H](O[C@H]2C[C@@H](O)[C@]3(CO)[C@@H]4C(CC[C@]3(O)C2)[C@@]2(O)CC[C@H](C3COC(=O)C3)[C@@]2(C)C[C@H]4O)[C@H](O)[C@H](O)[C@H]1O (stereo not given in full)	-17%	-22%	11%	?
O=C1CSC(c2ccc([N+](=O)[O-])cc2)N1C1CCCCC1 (stereo not given)	0.47µM*	-8%	-2%	8%
CCOC(=O)c1cccc(NC(=O)Nc2cc(OC)ccc2OC)c1	.	16%	-18%	16µM*
O=C(CSc1nnc(NC(=O)C2CC(=O)N(c3ccccc3)C2)s1)NCc1ccco1 (stereo not given)	?	-2%	-3%	-1%
CCOC(=O)N1CCN(C(=O)CN(C2CCCCC2)S(=O)(=O)c2ccc(C)cc2)CC1	-4%	10µM*	2%	9%
O=C(NCc1ccccc1Cl)C1CCC(=O)N1Cc1ccc(F)cc1 (stereo not given)	14%	34%	8%	19%
C(=N\Nc1ncnc2nc[nH]c12)/c1cccs1	270%	101%	102%	27%
O=c1c(-c2ccc(Br)cc2)coc2c(CN3CCCCC3)c(O)ccc12	2.3µM*	1.7µM*	-6%	6%
CC(=O)Nc1ccc(C(=O)CN2C(=O)NC3(CCOc4ccccc43)C2=O)c(F)c1 (stereo not given)	?	?	7%	9%
